This is an account of results in PubChem BioAssay (NCATS).

Inconclusive results are not listed. Values without a mark were called inactive. Calls of active or inactive are those of the source. Calls come from the whole dose curve; as a rule, active = well fitted curve in the direction sought with a large enough effect; inconclusive = small, poorly fitted or top-dose-only effect, or another doubt; inactive = no such curve, though single readings can be large; an effect the other way counts as inactive or inconclusive.

The target in assay [1] is Cellular tumor antigen p53 (Homo sapiens) (UniProt P04637). Kind of assay: Primary qHTS for small molecule compounds that upregulate eGFP-tagged delta133p53alpha (in N-terminal) cells. (AID 2060322).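 For activation: series mostly up to about 56 µM; 0% = DMSO vehicle and 100% = reference activator.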 Note: nearly all actives have a fitted effect of over 75% in size. Note: potency is the fitted concentration of half-maximal effect. The conditions noted are these: NCI-H358 eGFP-delta133p53alpha fluorescence, 24 h; activation: hits give high values. Summed up: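 NCI-H358 cells pre-induced 24 h with 10 ng/ml doxycycline to express N-terminal eGFP-delta133p53alpha, then dosed 24 h at 37C without doxycycline; fixed, Hoechst-stained, GFP intensity by laser scanning cytometry, normalized to DMSO (0%) and 57.5 uM 5-azacytidine (100%).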
Cellular tumor antigen p53 (Homo sapiens), sequence (P04637 whole entry, looked up): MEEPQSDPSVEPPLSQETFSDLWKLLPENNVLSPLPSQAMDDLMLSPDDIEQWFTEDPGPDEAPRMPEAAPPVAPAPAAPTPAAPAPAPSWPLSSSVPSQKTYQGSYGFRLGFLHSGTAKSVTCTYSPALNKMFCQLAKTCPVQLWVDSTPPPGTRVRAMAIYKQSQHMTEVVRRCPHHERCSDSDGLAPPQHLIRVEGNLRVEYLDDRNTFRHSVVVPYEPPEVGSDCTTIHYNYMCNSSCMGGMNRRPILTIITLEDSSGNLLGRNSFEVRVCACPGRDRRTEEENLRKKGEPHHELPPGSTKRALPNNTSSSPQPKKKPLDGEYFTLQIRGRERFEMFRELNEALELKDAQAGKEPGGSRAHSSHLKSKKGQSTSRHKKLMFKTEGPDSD

Assay [2] concerns the target Aldehyde dehydrogenase, mitochondrial (Homo sapiens) (UniProt P05091). Put plainly: qHTS for Inhibitors of the Aldehyde Dehydrogenase Family (ALDH2) Primary screen (AID 2061308).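 Note: plate controls were vehicle for no effect and reference inhibitor for full effect; nearly all actives have a fitted effect of over 55% in size.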
The target in assay [3] is Retinaldehyde dehydrogenase 3 (Homo sapiens) (UniProt P47895). Put plainly: qHTS for Inhibitors of the Aldehyde Dehydrogenase Family (ALDH1A3) Primary screen (AID 2061315).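 Note: plate controls were DMSO vehicle for no effect and reference inhibitor for full effect.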

Turning to `C[C@@H]1O[C@@H](O[C@H]2[C@H](OC(=O)[C@]34CCC(C)(C)C[C@H]3C3=CCC5[C@@]6(C)C[C@H](O)[C@H](O[C@@H]7O[C@H](C(=O)O)[C@@H](O)[C@H](O)[C@H]7O)[C@@](C)(CO)C6[C@H](O)C[C@@]5(C)[C@]3(C)C[C@H]4O)O[C@@H](CO)[C@@H]2O)[C@H](O)[C@H](O)[C@H]1O[C@@H]1OC[C@@H](O)[C@H](O[C@H]2OC[C@](O)(CO)[C@H]2O)[C@H]1O` (stereo partly drawn), the activation in assay [1] was 21.4%. Further, the figures for the activity change, negative = inhibition in assay [2] and in assay [3] were 4.26% [at 11.2 µM] and 16.1% [at 11.2 µM], respectively.
Turning to `C[C@@H]1CC[C@H]2C(C)(C)[C@H](O)[C@H](O)C[C@]2(C)[C@@]12Cc1c(O)cc3c(c1O2)CNC3=O`, in assay [1], the activation was -3.82%. Further, the Potency entry in assay [2] and in assay [3] was “inactive” each time.
For `COCC(=O)N1CCc2cc(-c3csc(NC(=O)c4cc(OC)cc(OC)c4)n3)ccc21`, in assay [1], the activation is 13.7%. The Potency entry in assay [2] and in assay [3] was “inactive” in each case.
For `COc1cc(C2Oc3c(OC)cc(CCCO)cc3C2CO)ccc1O[C@H]1O[C@H](C)[C@@H](O)[C@H](O)[C@@H]1O` (stereo partly drawn), the activation in assay [1] is -13.7%. Also, the Potency entry in assay [2] and in assay [3] was “inactive” each time.
Regarding `COC(=O)Cn1nc(-c2cccc(OC)c2)c2ccccc21`, the activation in assay [1] is -1.67%. Also, the Potency entry in assay [2] and in assay [3] was “inactive” in each case.
As for `CN1CCN(C(=O)c2cc3cc(Cl)ccc3[nH]2)CC1`, the activation in assay [1] was -0.893%. Besides, the Potency entry in assay [2] and in assay [3] was “inactive” throughout.
Regarding `C[C@@H]1O[C@@H](O[C@H]2[C@H](O)[C@@H](C(=O)O)O[C@@H](O[C@H]3CC[C@@]4(C)C(CC[C@]5(C)C4CC=C4C6CC(C)(C)CC[C@]6(C(=O)O)CC[C@]45C)C3(C)C)[C@@H]2O[C@@H]2O[C@H](CO)[C@@H](O)[C@H](O)[C@H]2O)[C@H](O)[C@H](O)[C@H]1O` (stereo partly drawn), in assay [1], the activation was -2.29%. For the same compound, the Potency result in assay [2] and in assay [3] was “inactive” in each case.
In the case of `Oc1ccc2c(-c3c(-c4ccccn4)nn4c3CCC4)ccnc2c1`, the Potency in assay [1] is 26.9 µM (active). The Potency entry in assay [2] and in assay [3] was “inactive” in each case.
Take `CC(=O)O[C@@H]1C[C@@]23C[C@@]24CC[C@H](OC2OC[C@@H](O)[C@H](O)[C@H]2O)C(C)(C)[C@@H]4CC[C@H]3[C@]2(C)CC3OC4(C[C@@H](C)C3[C@@]12C)OCC1(C)OC14` (stereo partly drawn): the activation in assay [1] was 13.4%. Besides, the Potency result in assay [2] and in assay [3] was “inactive” throughout.
Regarding `COC1(CC(C)C)NC(=O)C(O)(Cc2ccccc2)NC1=O` (stereo not drawn), in assay [1], the activation was -16.8%. The Potency result in assay [2] and in assay [3] was “inactive” throughout.
Take `C=C1C(=O)OC2C(OC(=O)C=C(C)C)C(C)=C3C(=O)C=C(C)C3C(O)C12` (stereo not drawn): in assay [1], the Potency was 14.8 µM (active). In addition, the Potency result in assay [2] and in assay [3] was “inactive” throughout.
`CC1CCC2(C)C(CC(O)C(O)C23CO3)C1(C)CCC1=CC(O)OC1=O` (stereo not drawn): in assay [1], the activation is -2.29%. Moreover, the Potency result in assay [2] and in assay [3] was “inactive” throughout.
For the compound `CC1(C)CC[C@]2(C(=O)O[C@@H]3O[C@H](CO)[C@@H](O)[C@H](O)[C@H]3O)CC[C@]3(C)C(=CCC4[C@@]5(C)C[C@@H](O)[C@H](O)[C@@](C)(CO)C5CC[C@]43C)C2C1` (stereo partly drawn), in assay [1], the activation is 8.4%. Further, the Potency result in assay [2] and in assay [3] was “inactive” each time.
As for `C=CC1C(O[C@@H]2O[C@H](CO)[C@@H](O)[C@H](O)[C@H]2O)OC=C(C(=O)OC)C1Cc1nccc2c1[nH]c1ccccc12` (stereo partly drawn), the activation in assay [1] is 19.6%. The Potency entry in assay [2] and in assay [3] was “inactive” throughout.
`CC1OC(O[C@H]2[C@@H](O)C[C@@]3(C)C([C@H](O)C[C@]4(C)C3CC=C3C5CC(C)(C)CC[C@]5(C(=O)OC5OC(CO)C(O)C(O)C5OC5OCC(OC6OCC(OC7OCC(O)C(O)C7O)C(O)C6O)C(OC6OCC(O)(CO)C6O)C5O)CC[C@]34C)[C@]2(C)CO)C(O)C(O)C1O` (stereo partly drawn): in assay [1], the activation was -6.11%. Moreover, the activity change, negative = inhibition in assay [2] was -1.36% [at 11.2 µM]; in assay [3] it was -4.53% [at 11.2 µM].
Consider `O=c1[nH]ccc2cc(OC3CCNCC3)ccc12`, for which the activation in assay [1] was -7.14%. For the same compound, the Potency result in assay [2] and in assay [3] was “inactive” in each case.
Take `C=C1CCC2C(C)(C)CC(=O)CC2(C)C1CCC(C)CCO` (stereo not drawn): the activation in assay [1] is 6.25%. For the same compound, the Potency result in assay [2] and in assay [3] was “inactive” each time.
As for `COCCCNC(=O)c1ccc(Cn2c(=O)c3ccccc3n(Cc3ccc(C(C)C)cc3)c2=O)cc1`, the activation in assay [1] is 7%. Besides, the Potency result in assay [2] and in assay [3] was “inactive” throughout.
Consider `C=C1CCCC2(C)CCC(C(C)(C)OC3OC(C)C(O)C(O)C3OC(=O)/C(C)=C\C)CC12` (stereo not drawn), for which the activation in assay [1] is -19.8%. The Potency result in assay [2] and in assay [3] was “inactive” throughout.
Take `CN1c2ccccc2C(=O)N2CCC3c4ccccc4NC3C21` (stereo not drawn): the Potency in assay [1] is 1.66 µM (active). For the same compound, the Potency entry in assay [2] and in assay [3] was “inactive” throughout.
For `CCN1CCN(Cc2ccc(NC(=O)c3ccc(C)c(Oc4ccnc5[nH]ccc45)c3)cc2C(F)(F)F)CC1`, the Potency in assay [1] was 14.8 µM (active). Moreover, the Potency entry in assay [2] and in assay [3] was “inactive” in each case.
